In all, about 5,500 compounds went through this assay and about 2,000 (36%) were called active. About 18% were inconclusive and are not listed. No stated cut-off is given here; in the data, active means normalized growth mostly below about 0.91 (no sharp cut-off); inconclusive means no clear call, values can overlap the other calls; inactive means mostly above about 0.92. The list shows a part of the results.
Assay: chemical genetic growth profiling, strain panel (AID 1159580);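 further: tested at 20 µM; growth read once vehicle control cultures reached saturation at 30 °C; 1 = growth at the plate median or of vehicle wells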
Settings: growth OD

Measured: normalized growth

CCC(=O)c1c(C)c(C)c(C)c(C)c1C
inactive: S. cerevisiae deletion strains, locus YAL013W, strain DEP1, stronger effect = lower value 0.985 | S. cerevisiae deletion strains, locus YBR229C, strain ROT2, stronger effect = lower value 0.992 | S. cerevisiae deletion strains, locus YCL061C, strain MRC1, stronger effect = lower value 0.988 | S. cerevisiae deletion strains, locus YDL101C, strain DUN1, stronger effect = lower value 0.99 | S. cerevisiae deletion strains, locus YDL134C, strain PPH21, stronger effect = lower value 0.984 | S. cerevisiae deletion strains, locus YDR150W, strain NUM1, stronger effect = lower value 1.01 | S. cerevisiae deletion strains, locus YEL061C, strain CIN8, stronger effect = lower value 0.975 | S. cerevisiae deletion strains, locus YGR078C, strain PAC10, stronger effect = lower value 1 | S. cerevisiae deletion strains, locus YHR030C, strain SLT2, stronger effect = lower value 0.95 | S. cerevisiae deletion strains, locus YHR087W, strain rtc3, stronger effect = lower value 0.959 | S. cerevisiae deletion strains, locus YJL187C, strain SWE1, stronger effect = lower value 0.995 | S. cerevisiae deletion strains, locus YJR043C, strain POL32, stronger effect = lower value 0.983 | S. cerevisiae deletion strains, locus YJR075W, strain HOC1, stronger effect = lower value 0.948 | S. cerevisiae deletion strains, locus YKL190W, strain CNB1, stronger effect = lower value 0.983 | S. cerevisiae deletion strains, locus YLR039C, strain RIC1, stronger effect = lower value 1.1 | S. cerevisiae deletion strains, locus YLR058C, strain SHM2 (second series), stronger effect = lower value 0.967 | S. cerevisiae deletion strains, locus YLR085C, strain ARP6, stronger effect = lower value 1.01 | S. cerevisiae deletion strains, locus YLR262C, strain YPT6, stronger effect = lower value 1.06 | S. cerevisiae deletion strains, locus YML094W, strain GIM5, stronger effect = lower value 0.977 | S. cerevisiae deletion strains, locus YMR219W, strain ESC1, stronger effect = lower value 0.986 | S. cerevisiae deletion strains, locus YMR263W, strain SAP30, stronger effect = lower value 0.977 | S. cerevisiae deletion strains, locus YNL153C, strain GIM3, stronger effect = lower value 0.982 | S. cerevisiae deletion strains, locus YNL298W, strain CLA4 (second series), stronger effect = lower value 0.966 | S. cerevisiae deletion strains, locus YNL322C, strain KRE1, stronger effect = lower value 0.997 | S. cerevisiae deletion strains, locus YNR030W, strain Alg12, stronger effect = lower value 0.954 | S. cerevisiae deletion strains, locus YOL006C, strain TOP1, stronger effect = lower value 1.01 | S. cerevisiae deletion strains, locus YPL055C, strain LGE1, stronger effect = lower value 0.971 | S. cerevisiae deletion strains, locus YPL241C, strain CIN2, stronger effect = lower value 0.986 | S. cerevisiae deletion strains, locus YPR135W, strain CTF4, stronger effect = lower value 0.976 | S. cerevisiae strains, strain wild type, stronger effect = lower value 0.988

Source: PubChem BioAssay AID1159580 (chemical genetic matrix, 2015)
